Screen size: about 410,000 compounds; about 18,000 (4.4%) were called active. Another 7% or so got no clear call; they are omitted. Rule as the data show it: active = activity change below about -60%; inconclusive = no clear call, values can overlap the other calls; inactive = above about -39%. The entries come from a sample that favours actives as a whole.
Assay: qHTS Assay for inhibitors of the human cytomegalovirus (HCMV)
Details: HFF cells, HCMV-luciferase reporter, 72 h; at 57.5 µM; stronger effect = lower value
From the text: NCGC Assay Overview: Infection with human cytomegalovirus (HCMV) continues to pose significant threats for pregnant women and immunocompromised hosts. HCMV causes serious morbidity and mortality in transplant recipients, and congenital HCMV is the leading infectious cause of mental retardation and deafness in children. In the 1990s, the annual costs associated with the disease burden of congenital CMV were estimated at around $2 billion. A HCMV vaccine is not available yet and HCMV therapies result in intolerable side effects and emergence of drug resistant viruses. […] Towards this goal we have developed and characterized a luciferase HCMV reporter that was initially used in 96 well plates and then optimized to 1536-well plates for utilization in screening of the MLSMR collection, the NGCG diversity collection and the NCGC Pharmaceutical Collection of approved and investigational drugs.
NCGC Assay Protocol Summary:
This is a cell-based assay for HCMV inhibition in HFFs cells. The screening used 2 compound doses and the HCMV-luciferase at MOI of 1 PFU/cell. Cells were treated and infected with HCMV. At 72 h post infection cell lysates were collected and luciferase activity was determined using the Glomax-Multi + Detection System (Promega, Madison, WI). Data were normalized to the controls for basal activity (buffer only) and known HCMV inhibitors Salinmoycin.
1536-well assay protocol for the assay:
(1) Add 3 ul CMV/HFF cell culture. 1000 cells/well in DMEM nirmal media.
(2) Incubate 16 hr at 37C.
(3) Add 23 nl control compound, 10uM of Salinomycin.
(4) Add 23 nl compounds in DMSO solution.
(5) Add 3 ul CMV suspension. Final 1 puf/ul, Virus stock 2000pfu/ul
(6) Incubate 72 hrs at 37C.
(7) Add 4 ul OneGlo Luc Reagent.
(8) Incubate 5 min at room temperature.
% is scaled to controls: 0 for no effect and ±100 for the full control effect.

Structure (SMILES) | activity change, negative = inhibition
CCC(c1nc2ccccc2[nH]1)n1c(=O)c(-c2cccs2)nc2ccccc21 (stereo not drawn) | -2.85% (inactive)
Cc1ccc(S(=O)(=O)N(C)C)cc1NC(=O)c1ccccc1Br | -5.46% (inactive)
CCC1(CC)NC(=O)N(CC(=O)OCC(=O)c2cc(C)c(C)cc2C)C1=O | -15.3% (inactive)
COCCCNC(=S)NNC(=O)C(O)(c1ccccc1)c1ccccc1 | -17.8% (inactive)
CCc1ccccc1NC(=O)CSc1nc(C)c(C(=O)Nc2ccccc2)c(-c2ccc(Cl)cc2)c1C#N | -35.3% (inactive)
CCC(=O)N1CCc2cc(Br)cc(S(=O)(=O)CCC(=O)NCc3ccccc3OC)c21 | -3.98% (inactive)
Cc1ccc2c(=O)c(C(=O)c3ccc(Cl)cc3)cn(CC(=O)NC3CCCCC3)c2n1 | -0.369% (inactive)
N#Cc1nc(/C=C/c2ccc(F)cc2)oc1NCc1ccc(F)cc1 | -13.8% (inactive)
CCC(=O)N1CCc2cc(Br)cc(S(=O)(=O)CCC(=O)NCCc3ccc(OC)c(OC)c3)c21 | 7.78% (inactive)
CCCCNc1ccc(-c2nc(-c3ccncc3)no2)cc1[N+](=O)[O-] | 14.6% (inactive)
Cc1cccc(N2CCN(C(=O)c3cnc(N4CCCC4)nc3C)CC2)c1C | -23.5% (inactive)
COc1ccc(CN2CCNC(=O)C2CC(=O)NCc2cn[nH]c2-c2ccccc2)c(F)c1 (stereo not drawn) | -65.5% (active)
CCOC(=O)c1c(-c2ccc(C)cc2)csc1/N=C(\C)C1=C(O)c2ccccc2C1=O | -62.8% (active)
COC(=O)[C@H](CCSC)NC(=O)Nc1ccc(OC)cc1 | 10.5% (inactive)
Cc1ccc(NC(=O)Cc2ccc(NC(=O)N3CCCCc4ccccc43)cc2)cc1 | 2.61% (inactive)
Cc1ccccc1N1CC(C(=O)Nc2ccc3c(c2)OCO3)CC1=O (stereo not drawn) | 31.2% (inactive)
CC(C)NC(=O)Nc1cccc2c1O[C@@H](CN(C)S(=O)(=O)c1ccc(F)cc1)[C@@H](C)CN([C@H](C)CO)C2=O | 7.5% (inactive)
CCCNC(=O)C(CC)n1nc(CC)n2c(cc3oc(C)cc32)c1=O (stereo not drawn) | -16.8% (inactive)
Cc1cc2c(cc3c(SCc4nc(-c5ccccc5)oc4C)nnc(C)n32)o1 | -3.85% (inactive)
CC1=C(C(N)=O)C(c2ccc3c(c2)OCO3)n2nc(-c3cccc(C)c3)nc2N1 (stereo not drawn) | 78% (inactive)
CC(=O)c1ccc(S(=O)(=O)NCCC(=O)N2CCN(c3ccccn3)CC2)cc1 | 60.8% (inactive)
COc1ccccc1CNC(=O)C(=O)NCC(c1ccco1)S(=O)(=O)c1ccc(F)cc1 (stereo not drawn) | -13.4% (inactive)

Structure (SMILES) | activity change, negative = inhibition
CCN(CC)S(=O)(=O)c1ccc(C(=O)N2CCN(C3=NS(=O)(=O)c4ccccc43)CC2)cc1 | -15.4% (inactive)
CCc1ccccc1N(C)C(=O)C1CCCN(c2ncnc3onc(-c4ccc(F)cc4)c23)C1 (stereo not drawn) | 6.75% (inactive)
CC(NCC(=O)Nc1ccccc1C(=O)NC1CC1)c1ccccc1Cl (stereo not drawn) | -103% (active)
CCN1CCN(C(=O)C2CCN(S(=O)(=O)c3cc(Cl)ccc3Cl)CC2)CC1 | 10.9% (inactive)
CCCCN1C(N)=NC[C@@H]1CC1CCCCC1 | -18.4% (inactive)
CCOC(=O)C1=C(c2ccccc2)O/C(=C(/C(=O)OC)C(F)(F)F)S1 | 34.3% (inactive)
Cc1ccccc1-n1c(=O)c2ccccc2n(Cc2ccc(F)cc2)c1=O | -13.5% (inactive)
CS(=O)(=O)N1CCc2nc(-c3ccccc3)sc2C1 | 154% (inactive)
COc1ccc(OC)c(NC(=O)CSc2nc3ccccc3nc2N2CCCCC2)c1 | 19.8% (inactive)
COCCCNC(=O)[C@H]1N2C(=O)c3ccccc3C2SC1(C)C (stereo partly drawn) | 36.2% (inactive)
O=C(c1cccc(C(=O)N2CCN(c3ccc(F)cc3)CC2)c1)N1CCN(c2ccc(F)cc2)CC1 | -88.8% (active)
Cc1cc(Cl)c(S(=O)(=O)N(C)C)cc1OCC(N)=O | 12.2% (inactive)
CCOc1ccc(S(=O)(=O)c2cn(Cc3ccccc3)c3ccc(OCC)cc3c2=O)cc1 | -13.1% (inactive)
COc1ccccc1C(=O)COC(=O)COc1ccc(C#N)cc1 | -31.6% (inactive)
CCCCC(=O)NNC(=S)NC(=O)C(c1ccccc1)c1ccccc1 | -31.6% (inactive)
Cc1ccc(-c2cc(N)n(Cc3cccc(Cl)c3)n2)cc1 | -21.8% (inactive)
COc1ccc2oc(=O)c(-c3cn4c(n3)sc3cc(OC)ccc34)cc2c1 | -16.2% (inactive)
Cc1ccc(C)n1-c1nnc(N2CCC(C(=O)NCc3ccccc3Cl)CC2)s1 | -16.5% (inactive)
COc1cccc(C(=O)N2CCCC(CCC(=O)NCc3ccc(F)c(F)c3)C2)c1 (stereo not drawn) | 34.9% (inactive)
C=C1C(=O)[C@]23C[C@H]1CCC2[C@@]1(C)C(C[C@@H]3O)[C@](C)(C(=O)O)CC[C@@H]1O (stereo partly drawn) | -81.2% (active)
Cc1c(NC(=O)Cc2ccccc2)cccc1-c1nc2cccnc2s1 | -66.4% (active)
CC(OC(=O)c1c(F)cccc1F)C(=O)NCCC1=CCCCC1 (stereo not drawn) | 20.1% (inactive)

Structure (SMILES) | activity change, negative = inhibition
O=C(Nc1cc(C(F)(F)F)ccc1Cl)c1ccc2c(c1)CCN2S(=O)(=O)c1ccccc1 | -29.1% (inactive)
Cc1ccc(S(=O)(=O)c2c(Nc3cccc(Cl)c3)sc(C(=O)c3ccc4c(c3)OCO4)c2N)cc1 | 9.79% (inactive)
CCOC(=O)c1cc(-c2ccccc2)n(-c2cccc(C(=O)Nc3cc(OC)cc(OC)c3)c2)c1C | 0% (inactive)
CCN(CC)CCNC(=O)c1cc2c(=O)oc3ccc(C)cc3c2s1 | 3.23% (inactive)
CCc1nc2ccc(C(=O)N3CCN(c4cc(Cl)ccc4C)CC3)cc2nc1CC | 33.5% (inactive)
Cc1nc2ccccn2c(=O)c1NC(=O)c1c(F)cccc1F | -14.4% (inactive)
Cc1cc(C)n(CCNCc2c(C(=O)N3C[C@@H](C)O[C@@H](C)C3)nc3ccc(Cl)cn23)n1 | 18.2% (inactive)
CCc1ccc(NC(=O)CSc2nc3c([nH]c4ccccc43)c(=O)n2-c2cccc(OC)c2)cc1 | 20.7% (inactive)
CCCC(=O)Nc1cc(C(=O)NCc2ccc(OC)cc2)ccc1S(=O)(=O)c1ccc(Cl)cc1 | 12.9% (inactive)
CCC(C)(C)n1nnnc1C(c1ccc(OC)c(OC)c1)N1CCN(C(=O)c2ccco2)CC1 (stereo not drawn) | -20.3% (inactive)
Cc1ccc(CNC(=O)CSc2c(C)cnc3c2c(=O)n(C)c(=O)n3C)cc1 | -25% (inactive)
Cc1ccc(NC(=O)c2oc3ccc(S(=O)(=O)N4CCCCC4)cc3c2C)cc1Cl | -4.09% (inactive)
Cc1cc(C)cc(NC(=O)CCN2C(=O)c3ccccc3C2=O)c1 | -12.5% (inactive)
COc1ccc(NC(=O)C(C)SCc2ccccc2)cc1 (stereo not drawn) | -10.8% (inactive)
CCC(=O)N1CCc2cc(Br)cc(S(=O)(=O)Nc3ccc(C)cc3C)c21 | -2.54% (inactive)
COc1cc(NC(=O)Cn2nc(-c3ccc(C)c(C)c3)ccc2=O)cc(OC)c1 | 10.3% (inactive)
CCn1c2ccccc2c2cc(NC(=O)COc3ccc(C)cc3C)ccc21 | -8.23% (inactive)
CCOc1ccc(CN2CCN(CCCc3ccccc3)C(CCO)C2)cc1 (stereo not drawn) | 37.5% (inactive)
O=C(CSc1nnc(CNC(=O)c2ccccc2)n1-c1ccc(F)cc1)Nc1ccccc1F | -5.45% (inactive)
CCOc1ccccc1C(=O)NC1(C(F)(F)F)NC(=O)N(CCc2ccc(OC)c(OC)c2)C1=O (stereo not drawn) | -4.49% (inactive)
O=C(CSc1cccc[n+]1[O-])c1ccc(-c2ccccc2)cc1 | -97.9% (active)
CCOC(=O)CNC(=O)CSc1ccc2nnc(-c3cccnc3)n2n1 | 49.6% (inactive)

Structure (SMILES) | activity change, negative = inhibition
COc1cccc(/C=N/Nc2cc(C)nc(-c3ccccc3O)n2)c1O | -95.8% (active)
C=C(C)CSc1nnc(-c2ccc(C)cc2)n1N | -8.53% (inactive)
N/C(=N\OC(=O)CCc1ccccc1)c1ccc(Cl)cc1 | 10.6% (inactive)
Cc1ccc(Cl)cc1N(C)C(=O)Cn1nc(Cc2cccnc2)c2ccccc2c1=O | -61.7% (active)
COc1ccccc1NC(=O)c1cc(C2CC2)nc2c1c(C)nn2-c1ccc(C)cc1 | 16.5% (inactive)
CCCCC(=O)NC(c1ccc(OC)c(OC)c1)c1ccc2cccnc2c1O (stereo not drawn) | -103% (active)
CC(/C=C/c1ccccc1)=N\NC(=O)C1CC1(C)c1ccccc1 (stereo not drawn) | -62.3% (active)
Cc1ccc(NC(=O)Nc2nnc(-c3ccncc3)s2)cc1 | -99.3% (active)
Cc1ccc(-n2ncc3c(NCCCn4ccnc4)ncnc32)cc1Cl | 7.64% (inactive)
CC(Nc1ccccc1)c1cccnc1 (stereo not drawn) | 4.97% (inactive)
O=C(CN(c1ccc2c(c1)OCCO2)S(=O)(=O)c1ccccc1)Nc1ccc2c(c1)OCO2 | -86.6% (active)
Cc1cc(C)c(-c2n[nH]c3c2C(c2ccccc2F)N(CCO)C3=O)c(O)c1 (stereo not drawn) | 25.7% (inactive)
CCN(CC)c1ccc(/C=N/Nc2nc(C)cc(C)n2)c(O)c1 | -102% (active)
Cc1c(NC(=O)C(C)(C)C)cccc1-c1nc2ccccc2s1 | 39.5% (inactive)
O=C(CCl)Nc1ccc(Sc2ccc(NC(=O)CCl)cc2)cc1 | -97.1% (active)
CC(NC(=O)c1cc2c(=O)n3ccccc3nc2n(C(C)C)c1=N)c1ccccc1 (stereo not drawn) | 0.208% (inactive)
CCn1c(=O)c(=O)n(CC)c2cc(S(=O)(=O)N3CCc4ccccc43)ccc21 | -35.5% (inactive)
CCc1cccc(NC(=O)c2cnc(N3CCOCC3)c3ccccc23)c1 | 10.1% (inactive)
O=C(NCc1ccc(F)cc1)c1ccc(Cn2c(SCc3ccc(F)cc3)nc3cccnc32)cc1 | 16% (inactive)
Cc1ccn2c(Nc3ccc4c(c3)OCCO4)c(-c3ccc(C)s3)nc2c1 | 10.7% (inactive)
NC(=O)c1sc2nc3c(c(-c4ccccc4)c2c1N)CCC3 | -93.9% (active)
CCOC(=O)c1ccc(COC(=O)c2cc(=O)[nH]c3ccccc23)o1 | -5.78% (inactive)
